# Results published in PubChem BioAssay (NCI).
# This is part of a sample that, as a whole, favours compounds with a hit. Of some 79,000 tested, about 15% had one in any assay. A number with no mark means an inactive call. The source made the active and inactive calls. Cut-off read from the data, not from the text of the source: active = growth inhibition above about 70%; inactive = the rest.
# Assays:
# [1] = NCI Yeast Anticancer Drug Screen. Data for the rad50 strain (AID 155);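 note: 0% = growth of vehicle-only cultures of the same strain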; conditions: S. cerevisiae rad50 strain growth inhibition, stronger effect = higher value
# How it was run: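 Relative growth inhibition (compound vs vehicle) was measured in yeast with a defined repair-gene alteration.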
# [2] = NCI Yeast Anticancer Drug Screen. Data for the mec2-1 strain (AID 157); conditions: S. cerevisiae mec2-1 strain, stronger effect = higher value
# How it was run: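 mec2-1 yeast strain, carrying an alteration in DNA damage repair or cell cycle control, was exposed to compounds; growth inhibition was measured relative to vehicle-treated controls.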
# [3] = NCI Yeast Anticancer Drug Screen. Data for the sgs1 mgt1 strain (AID 161);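 note: 0% = growth of cultures given vehicle only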; conditions: S. cerevisiae sgs1 mgt1 strain, stronger effect = higher value
# How it was run: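 Yeast cells carrying a defined DNA-repair defect were exposed to test compounds. Growth inhibition was measured relative to vehicle-treated controls.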
# [4] = NCI Yeast Anticancer Drug Screen. Data for the cln2 rad14 strain (AID 165);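 note: 0% = growth equal to vehicle treated cultures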; conditions: S. cerevisiae cln2 rad14 strain, stronger effect = higher value
# How it was run: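 Yeast carrying cln2 and rad14 alterations (cell cycle control and DNA damage repair) were exposed to compounds. Growth inhibition was measured against vehicle-treated controls.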
# [5] = NCI Yeast Anticancer Drug Screen. Data for the bub3 strain (AID 167); conditions: S. cerevisiae bub3 mutant strain, stronger effect = higher value
# How it was run: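 Screening used yeast with an engineered genetic alteration affecting cell cycle control. Compound-exposed cultures were compared with vehicle cultures, and reduced growth was taken as inhibition.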
# [6] = NCI Yeast Anticancer Drug Screen. Data for the mlh1 rad18 strain (AID 175); conditions: S. cerevisiae mlh1 rad18 strain growth inhibition, stronger effect = higher value
# How it was run: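 Growth inhibition of the yeast strain was measured after compound exposure and expressed relative to vehicle-treated controls. The strain carries defined defects in DNA damage repair.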
# [7] = at 5.0 µM (retest, dose inferred, filed as 0.5)
# [8] = at 50.0 µM (retest, dose inferred, filed as 5.0)
SMILES,"growth inhibition [1, 7]","growth inhibition [1, 8]",growth inhibition ([1]; at 50.0 µM),"growth inhibition [2, 7]","growth inhibition [2, 8]",growth inhibition ([2]; at 50.0 µM),"growth inhibition [3, 7]","growth inhibition [3, 8]",growth inhibition ([3]; at 50.0 µM),"growth inhibition [4, 7]","growth inhibition [4, 8]",growth inhibition ([4]; at 50.0 µM),"growth inhibition [5, 7]","growth inhibition [5, 8]",growth inhibition ([5]; at 50.0 µM),"growth inhibition [6, 7]","growth inhibition [6, 8]",growth inhibition ([6]; at 50.0 µM)
CCCCCCCCCCCC(=O)NN,14%,82% (active),97.4% (active),12%,43%,97.6% (active),6%,68%,98% (active),-3%,65%,97% (active),22%,52%,95.3% (active),8%,82% (active),97.8% (active)
O=C(c1ccccc1)C(C(=O)c1ccccc1)c1ccc2ccccc2n1,0%,1%,19.2%,1%,-4%,2.75%,-2%,-1%,63.5%,-2%,1%,9.75%,1%,-4%,19.1%,-2%,-3%,22.9%
S=C(N/N=C/c1ccccn1)N1CCCCC1,99% (active),98% (active),89.3% (active),97% (active),99% (active),92.4% (active),98% (active),97% (active),91.8% (active),96% (active),99% (active),93% (active),98% (active),100% (active),92% (active),98% (active),99% (active),89.5% (active)
O=C(CCl)Oc1ccc(Sc2ccc(OC(=O)CCl)cc2)cc1,6%,97% (active),98.7% (active),12%,98% (active),98.3% (active),10%,97% (active),98.8% (active),13%,94% (active),96.3% (active),1%,99% (active),99.4% (active),7%,99% (active),97.9% (active)
O=C1c2ccc(O)c(O)c2C(=O)c2c(O)ccc(O)c21,84% (active),95% (active),73.2% (active),74% (active),95% (active),55.5%,92% (active),95% (active),67.6%,34%,93% (active),56%,85% (active),93% (active),72% (active),91% (active),95% (active),77.8% (active)
OCC1OC(NC(=S)NCSCCC(F)(F)C(F)(F)C(F)(F)C(F)(F)C(F)(F)C(F)(F)F)C(O)C(O)C1O (configuration not stated),17%,-21%,80.8% (active),7%,19%,93.5% (active),36%,36%,93.6% (active),22%,37%,66.4%,7%,-8%,95.1% (active),22%,-3%,92.3% (active)
COc1cc(CCN=Cc2cc(Cl)cc(Cl)c2O)c([N+](=O)[O-])cc1OC,60%,74% (active),58.8%,42%,55%,69.5%,53%,95% (active),62.4%,35%,57%,43%,51%,94% (active),77.7% (active),64%,91% (active),62.6%
COc1ccc2ccc(=O)oc2c1CC=C(C)C,88% (active),98% (active),46.5%,13%,99% (active),37.6%,6%,99% (active),72.5% (active),7%,98% (active),-9.6%,14%,98% (active),62%,13%,98% (active),31.5%
O=C(c1ccc(Cl)cc1)c1ccc(OCCCOc2ccc(C(=O)c3ccc(Cl)cc3)cc2)cc1,-14%,-32%,17.5%,-13%,2%,-16.1%,-18%,-4%,-2.15%,-30%,-7%,38.1%,-14%,-14%,-14.6%,-22%,-26%,-1.7%
C=CC(=O)Oc1ccccc1/C=C/C(=O)CCCCCC,37%,95% (active),96.5% (active),4%,98% (active),97.5% (active),14%,88% (active),97.5% (active),-2%,72% (active),62.8%,0%,95% (active),83.1% (active),4%,95% (active),96% (active)
CCCCCCCCCCCCCCC(O)C(=O)O (configuration not stated),-6%,-27%,68.7%,-2%,-31%,88.1% (active),-7%,-33%,33%,-1%,-42%,11.4%,-1%,-28%,96.4% (active),-2%,-27%,73.5% (active)
CC12CC(Sc3ccccc3N1)c1ccccc1O2 (configuration not stated),37%,54%,42.2%,28%,46%,25.3%,43%,80% (active),51.8%,33%,40%,27.4%,40%,73% (active),76.3% (active),40%,73% (active),44.5%
C#CCOC(=O)Nc1nc2ccc(SC#N)cc2s1,9%,90% (active),97.8% (active),-5%,87% (active),96.8% (active),3%,98% (active),97.7% (active),0%,92% (active),96.4% (active),14%,90% (active),97.6% (active),4%,96% (active),97.2% (active)
Cn1c(CN(Cc2nc3ccccc3n2C)Cc2nc3ccccc3n2C)nc2ccccc21,7%,73% (active),76.7% (active),2%,85% (active),87.9% (active),3%,72% (active),69.7%,3%,89% (active),68.8%,4%,47%,56.2%,3%,80% (active),56%
C/C=C/C=C1\C=Cc2c(C(=O)OC)coc(=O)c21,-9%,85% (active),92% (active),14%,91% (active),94.2% (active),7%,85% (active),76.3% (active),-9%,76% (active),62.8%,15%,96% (active),94% (active),14%,97% (active),95% (active)
CCCn1cnc2c(SCc3ccc(Cl)cc3Cl)nc(N)nc21,12%,14%,97.1% (active),12%,12%,97.2% (active),13%,15%,97% (active),12%,-9%,97.2% (active),13%,16%,97.5% (active),11%,12%,95.7% (active)
c1ccc2c(c1)nc1cc(NC3CCCCC3)c(=NC3CCCCC3)cc-1n2C1CCCCC1,8%,4%,44.5%,0%,5%,37.6%,-7%,2%,42.8%,-1%,-13%,23.3%,-3%,16%,39.8%,0%,-49%,16.6%
CCCC(C)c1ccc(O)cc1 (configuration not stated),6%,13%,57.4%,1%,16%,43.9%,0%,16%,51.7%,4%,-3%,-26.3%,-2%,17%,24.6%,2%,39%,91.7% (active)
Cc1[nH]nc(C(=O)OC(C)C)c1N=NN(C)C,-65%,94% (active),98.2% (active),-43%,98% (active),98.7% (active),-46%,96% (active),96.2% (active),-69%,97% (active),97.3% (active),-64%,95% (active),98.3% (active),-115%,95% (active),98.7% (active)
